Here are results for 14 compounds from PubChem BioAssay.

Calls of active or inactive are those of the source.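 Rule for the calls, unless noted: active = fluorescence slope after compound addition differing from the mean of all screened samples at 99.7% confidence, in either direction; inactive = the rest.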

The nature of assay [1]: inhibitors of TNFa-induced NFkB p65 translocation, primary screen, imaging, HUVEC, MLSMR starter and 10KST1 sets (AID 438;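 active = inhibition above 20% together with a positive visual image hit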;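 note: compound added about 3h40 before a 20 min TNFalpha stimulation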;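 for inhibition: signal is the nuclear over cytoplasmic p65 intensity ratio per well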). To be noted: HUVEC TNFa-induced p65 nuclear translocation; cell count: measured here: nuclei count (cytotoxicity indicator), at 2.08 µM; inhibition: at 2 µM, stronger effect = higher value, 0% TNFa-plus-vehicle, 100% no-TNFa wells.
Assay [2] is described as follows: inhibitors of mutant huntingtin aggregation, primary screen, imaging, exon1htt(103Q)mCFP cells, high-content imaging (AID 483;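 active = visual image review flags a hit and inhibition of aggregation exceeds 20%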;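 note: compound exposure lasted 3 days before fixation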;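 for nuclei count: percent of the per-plate median nuclei count of sample wells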). The following applies: exon1htt(103Q)mCFP cell line, aggregate imaging, at 2 µM; inhibition of aggregation: stronger effect = higher value; nuclei count: measured here: cell count, toxicity.
Assay [3] can be described thus: inhibitors of E-selectin induction by TNFa, primary screen, imaging, HUVEC, immunofluorescence, MLSMR starter and 10KST1 sets (AID 487;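 active = visually confirmed hit in the image check and inhibition above 20%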;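 for inhibition: signal is fraction of cell area covered by stained E-selectin grains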;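 for nuclei count: 100% = median nuclei count of all wells on the same plate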). The following applies: HUVEC TNFalpha-induced E-selectin immunofluorescence imaging, at 2 µM; inhibition: stronger effect = higher value; nuclei count: measured here: cell number, toxicity.
The target of assay [4] is Voltage-gated potassium channel subunit beta-2 (Rattus norvegicus) (UniProt P62483). The assay can be described thus: KvBeta enzyme negative modulators, primary screen, biochemical, NADPH fluorescence (AID 622;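 active = fluorescence slope higher than the sample average by over 3 SD, cut at about -0.22 in these data, passing the limit was not always enough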;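 note: slope of raw intensity against log time taken from 70 to 1610 s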). The following applies: recombinant KvBeta, 4-cyanobenzaldehyde reduction, at 10 µM, stronger effect = higher value.
For assay [5] the target is unchanged. The assay can be described thus: KvBeta positive modulators, primary screen, biochemical, NADPH fluorescence (AID 623;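 active = NADPH fluorescence slope more negative than the mean of all samples by about 3 SD, 99.7% confidence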;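 note: fluorescence intensity change per second fitted from 20 to 320 s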). The following applies: Recombinant KvBeta, NADPH fluorescence decrease slope, 10 min; at 10 µM; stronger effect = lower value.
In assay [6] the target is Alpha-2C adrenergic receptor (Homo sapiens) (UniProt P18825). The assay can be described thus: modulators of alpha2C/GIRK thallium flux, primary screen, cell-based, HEK293 alpha2C/GIRK1/2 (AID 624).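 Note: slope of fluorescence ratio to pre-addition baseline per second over 15 to 24 s.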 To be noted: thallium flux BTC fluorescence, at 10 µM, actives lie on both sides.
Assay [7] in a line: inhibitors of Sendai virus-induced IRF3 signaling, primary screen, TLR/RLR signaling modifier project, cell-based, Sendai virus stimulus, luciferase, 10K MLSCN set (AID 602276;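 active = inhibition at or above 50% at 10 µM; inactive = inhibition below 50%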;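 note: firefly luciferase from ISG56 promoter only with Renilla not read in this screen; 0% = Sendai virus plus DMSO and 100% = medium plus DMSO without virus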). The following applies: HEK293 RL24 IRF3 luciferase reporter, at 10 µM, stronger effect = higher value. For orientation: In a reporter assay the amount or activity of a reporter protein is the signal.
Assay [8] in a line: inhibitors of poly I:C-induced TLR3 signaling, primary screen, cell-based, poly I:C stimulus, luciferase, 10K MLSCN set (AID 602277;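 active = inhibition of the reporter signal at or above 50%; inactive = inhibition below 50%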). To be noted: HEK293-TLR3 RL24 IRF3 luciferase reporter, at 10 µM, stronger effect = higher value.

Sequence of Voltage-gated potassium channel subunit beta-2 (Rattus norvegicus) (P62483 whole entry, looked up): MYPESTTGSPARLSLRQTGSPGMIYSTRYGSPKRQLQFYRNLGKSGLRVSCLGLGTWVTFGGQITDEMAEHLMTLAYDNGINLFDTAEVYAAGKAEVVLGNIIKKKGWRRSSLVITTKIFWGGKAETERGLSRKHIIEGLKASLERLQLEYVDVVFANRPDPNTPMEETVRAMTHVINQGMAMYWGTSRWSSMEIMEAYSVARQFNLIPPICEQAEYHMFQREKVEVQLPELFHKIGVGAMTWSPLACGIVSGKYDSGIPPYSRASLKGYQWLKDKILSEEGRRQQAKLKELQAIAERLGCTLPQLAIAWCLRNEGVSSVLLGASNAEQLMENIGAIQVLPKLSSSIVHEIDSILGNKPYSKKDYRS
Sequence of Alpha-2C adrenergic receptor (Homo sapiens) (P18825 whole entry, looked up): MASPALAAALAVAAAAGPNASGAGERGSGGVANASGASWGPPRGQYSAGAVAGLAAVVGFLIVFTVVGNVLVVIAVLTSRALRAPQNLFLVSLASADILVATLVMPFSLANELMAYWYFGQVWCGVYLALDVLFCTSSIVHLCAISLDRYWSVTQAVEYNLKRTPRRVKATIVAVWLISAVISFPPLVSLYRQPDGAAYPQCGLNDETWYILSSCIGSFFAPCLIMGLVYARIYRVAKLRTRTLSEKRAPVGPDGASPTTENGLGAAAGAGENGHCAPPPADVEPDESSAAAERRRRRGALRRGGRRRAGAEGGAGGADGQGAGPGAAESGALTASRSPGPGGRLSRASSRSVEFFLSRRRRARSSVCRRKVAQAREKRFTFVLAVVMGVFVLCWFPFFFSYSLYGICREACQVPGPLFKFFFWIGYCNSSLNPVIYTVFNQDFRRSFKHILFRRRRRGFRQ

As usually defined, the inhibition is the drop in the measured response relative to a control, in per cent. Consider `COCCSc1ccccc1C(=O)Nc1nncs1`, for which the cell count in assay [1] came out at 659. Moreover, the inhibition in assay [1] was -27.6% (inactive); in assay [3], -60.7% (inactive); in assay [7], -7.19% (inactive); in assay [8], 2.28% (inactive). Moreover, the inhibition of aggregation in assay [2] was -7.4% (inactive). The nuclei count in assay [2] stood at 99.6%; in assay [3], 112%. The fluorescence slope in assay [4] is -0.598 (inactive). Moreover, in assay [5], the NADPH fluorescence slope was -2.1e-05 (inactive). Further, the slope in assay [6] was 0.00672 (inactive).
For `CCC(C)(C(=O)NC1CCCCC1)N(Cc1ccco1)C(=O)c1cnccn1` (centres undefined), the cell count in assay [1] was 471. The inhibition in assay [1] is 0.3% (inactive); in assay [3] it was -23.4% (inactive); in assay [7], 10.7% (inactive); in assay [8] it was 27.6% (inactive). For the same compound, the inhibition of aggregation in assay [2] is 16.1% (inactive). Moreover, the nuclei count in assay [2] amounted to 89.9%; in assay [3], 110%. The fluorescence slope in assay [4] was -0.376 (inactive). For the same compound, the NADPH fluorescence slope in assay [5] is -4.2e-05 (inactive). Moreover, the slope in assay [6] was 0.00684 (inactive).
Consider `CC(C)Cn1c(CN2CCN(c3ccccc3F)CC2)nc2c1c(=O)[nH]c(=O)n2C`, for which the cell count in assay [1] stood at 664. For the same compound, the inhibition is -7.7% (inactive) in assay [1], -7.3% (inactive) in assay [3], 10.6% (inactive) in assay [7] and 19.7% (inactive) in assay [8]. The inhibition of aggregation in assay [2] is -8.3% (inactive). The nuclei count was 101% in assay [2] and 103% in assay [3]. Moreover, the fluorescence slope in assay [4] is -0.521 (inactive). Further, in assay [5], the NADPH fluorescence slope was -3.3e-05 (inactive). Moreover, in assay [6], the slope was 0.00688 (inactive).
Take `CCN(CC)CCCN1C(=O)C(O)=C(C(C)=O)C1c1cccc(OC)c1` (centres undefined): in assay [1], the cell count worked out at 468. In addition, the inhibition was 7.8% (inactive) in assay [1], -142% (inactive) in assay [3], 11.2% (inactive) in assay [7] and 13.5% (inactive) in assay [8]. For the same compound, the inhibition of aggregation in assay [2] is 3.9% (inactive). Besides, the nuclei count in assay [2] stood at 97.3%; in assay [3] it was 105%. Also, in assay [4], the fluorescence slope is -0.367 (inactive). Moreover, the NADPH fluorescence slope in assay [5] is -4.4e-05 (inactive). Besides, the slope in assay [6] was 0.00698 (inactive).
For `CCOC(=O)CSc1nnc(NCC(=O)OC(C)C)c(=O)[nH]1`, the cell count in assay [1] stood at 634. Further, the inhibition in assay [1] is 7.2% (inactive); in assay [3] it was -81.4% (inactive); in assay [7], 9.31% (inactive); in assay [8], 3.05% (inactive). In addition, the inhibition of aggregation in assay [2] is 3.7% (inactive). In addition, the nuclei count in assay [2] worked out at 100%; in assay [3], 144%. Besides, in assay [4], the fluorescence slope was -0.573 (inactive). In addition, the NADPH fluorescence slope in assay [5] is 3.9e-05 (inactive). In addition, the slope in assay [6] was 0.00694 (inactive).
As for `COc1ccccc1-c1nc2n(n1)C(c1cccs1)C(C(=O)Nc1cccnc1)=C(C)N2` (centres undefined), the cell count in assay [1] was determined as 446. Also, the inhibition in assay [1] was 16.2% (inactive); in assay [3] it was 7.4% (inactive); in assay [7], -11.5% (inactive); in assay [8] it was -7.18% (inactive). In assay [2], the inhibition of aggregation was -15.2% (inactive). Besides, the nuclei count was 57.9% in assay [2] and 98.9% in assay [3]. Moreover, the fluorescence slope in assay [4] is -0.587 (inactive). Besides, the NADPH fluorescence slope in assay [5] was -3.8e-05 (inactive). Moreover, in assay [6], the slope is 0.00515 (inactive).
Take `CCOc1ccc(C(=O)N2CCN(C(=O)c3ccco3)CC2)cc1OCC`: the cell count in assay [1] stood at 558. Further, the inhibition in assay [1] was -2.7% (inactive); in assay [3], 28.1% (inactive); in assay [7], 12% (inactive); in assay [8], 21.2% (inactive). In assay [2], the inhibition of aggregation is -6.8% (inactive). The nuclei count in assay [2] is 111%; in assay [3] it was 93.4%. Further, the fluorescence slope in assay [4] is -0.367 (inactive). Moreover, in assay [5], the NADPH fluorescence slope is 4.3e-05 (inactive). Besides, the slope in assay [6] was 0.00675 (inactive).
For `Cc1ccc(NC(=O)CSc2nnc(-c3ccccn3)n2C)cc1`, in assay [1], the cell count was found to be 644. Also, the inhibition in assay [1] was 14.4% (inactive); in assay [3], 0.6% (inactive); in assay [7], 0.794% (inactive); in assay [8], -5.25% (inactive). Moreover, the inhibition of aggregation in assay [2] was 6.7% (inactive). For the same compound, the nuclei count in assay [2] was found to be 92.4%; in assay [3] it was 111%. Further, the fluorescence slope in assay [4] is -0.418 (inactive). For the same compound, the NADPH fluorescence slope in assay [5] is -2.7e-05 (inactive). The slope in assay [6] is 0.00462 (inactive).
With `CC(C)OC(=O)c1cc(=O)[nH]c2ccccc12`, the cell count in assay [1] amounted to 267. Further, the inhibition was 14% (inactive) in assay [1], -4.6% (inactive) in assay [3], 12.2% (inactive) in assay [7] and 9.33% (inactive) in assay [8]. Moreover, in assay [2], the inhibition of aggregation was 5.3% (inactive). Moreover, the nuclei count in assay [2] was 94%; in assay [3], 92.6%. Further, in assay [4], the fluorescence slope was -0.556 (inactive). In addition, the NADPH fluorescence slope in assay [5] was 3e-05 (inactive). Besides, the slope in assay [6] is 0.00572 (inactive).
Regarding `COc1cc(NC(=O)CN(c2cc(C)cc(C)c2)S(=O)(=O)c2c(C)noc2C)cc(OC)c1`, the cell count in assay [1] came to 541. For the same compound, the inhibition in assay [1] was 2.3% (inactive); in assay [3], -42.2% (inactive); in assay [7], 18.7% (inactive); in assay [8], 19.5% (inactive). The inhibition of aggregation in assay [2] was -25% (inactive). Besides, the nuclei count is 80.6% in assay [2] and 118% in assay [3]. Moreover, the fluorescence slope in assay [4] is -0.619 (inactive). Moreover, the NADPH fluorescence slope in assay [5] was 2.8e-05 (inactive). Moreover, the slope in assay [6] was 0.00758 (inactive).
On to `COC(=O)c1ccc(-c2ccco2)n1Cc1nc(-c2ccc(OC)c(OC)c2)oc1C`, for which, in assay [1], the cell count worked out at 470. Moreover, the inhibition in assay [1] was -0.5% (inactive); in assay [3], -28% (inactive); in assay [7] it was 12.2% (inactive); in assay [8] it was -0.464% (inactive). Besides, the inhibition of aggregation in assay [2] was 19% (inactive). Also, the nuclei count turned out to be 113% in assay [2] and 93.4% in assay [3]. Also, in assay [4], the fluorescence slope is -0.308 (inactive). Besides, the NADPH fluorescence slope in assay [5] is -4.8e-05 (inactive). In assay [6], the slope was 0.00465 (inactive).
Consider `O=C(CSc1ncnc2c1oc1ccccc12)Nc1ccccc1C(F)(F)F`, for which, in assay [1], the cell count is 657. Further, the inhibition in assay [1] was -2.9% (inactive); in assay [3], -13.2% (inactive); in assay [7], -3.61% (inactive); in assay [8], 1.95% (inactive). In addition, the inhibition of aggregation in assay [2] was -15.8% (inactive). In addition, the values for the nuclei count in assay [2] and in assay [3] were 69.1% and 106%, respectively. In assay [4], the fluorescence slope was -0.556 (inactive). Besides, the NADPH fluorescence slope in assay [5] is -5.9e-06 (inactive). In assay [6], the slope is 0.00657 (inactive).
For `COc1ccc(-c2nc(CSCC(=O)N3CCc4ccccc4C3)c(C)o2)cc1OC`, in assay [1], the cell count came to 643. The inhibition is 6.9% (inactive) in assay [1], 5.9% (inactive) in assay [3], 8.21% (inactive) in assay [7] and 12.7% (inactive) in assay [8]. For the same compound, in assay [2], the inhibition of aggregation was -5.2% (inactive). For the same compound, the nuclei count was 101% in assay [2] and 116% in assay [3]. Also, the fluorescence slope in assay [4] was -0.603 (inactive). The NADPH fluorescence slope in assay [5] is -1.8e-06 (inactive). In addition, the slope in assay [6] is 0.00589 (inactive).
On to `CC(C)(C)c1nnc(NC(=O)C2CCN(c3ncccn3)CC2)s1`, for which the cell count in assay [1] came to 547. The inhibition is -9.2% (inactive) in assay [1], -13.7% (inactive) in assay [3], 5.09% (inactive) in assay [7] and 31.5% (inactive) in assay [8]. Further, the inhibition of aggregation in assay [2] is -2.6% (inactive). The nuclei count in assay [2] came to 106%; in assay [3] it was 111%. The fluorescence slope in assay [4] was -0.512 (inactive). In assay [5], the NADPH fluorescence slope is -3.5e-05 (inactive). Moreover, the slope in assay [6] is 0.00755 (inactive).
